# Compounds without any hit were thinned out: in the full panel of roughly 83,000, 20% have a hit.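 48-hour exposure, single concentration, 96-well plates; percent growth endpoint where 0 means no net growth. Active: below 10.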 Values without a mark were called inactive. Active and inactive are the calls of the source.
# Columns and labels:
# Experiment in all cases: NCI-60 one-dose screen, 48 h (100 = growth as untreated, 0 = no growth, -100 = all killed)
# Conditions in all cases: 10 µM unless noted
# [1] = system: SR leukemia
# [2] = system: RPMI-8226 leukemia
# [3] = system: OVCAR-8 ovarian
# [4] = system: OVCAR-5 ovarian
# [5] = system: OVCAR-4 ovarian
# [6] = system: SK-OV-3 ovarian
# [7] = system: IGROV1 ovarian
# [8] = system: OVCAR-3 ovarian
# [9] = system: HS 578T breast
# [10] = system: NCI/ADR-RES ovarian
# [11] = system: T-47D breast
# [12] = system: BT-549 breast
# [13] = system: MDA-MB-435 melanoma
# [14] = system: SW-620 colon
# [15] = system: MCF7 breast
# [16] = system: HCT-116 colon
# [17] = system: HCC-2998 colon
# [18] = system: KM12 colon
Structure (SMILES),growth [1],growth [2],growth [3],growth [4],growth [5],growth [6],growth [7],growth [8],growth [9],growth [10],growth [11],growth [12],growth [13],growth [14],growth [15],growth [16],growth [17],growth [18]
Cc1ccc(C(=O)c2ccc(CC(=O)N/N=C/c3cccc(O)c3O)n2C)cc1,8.86% (active),35.1%,38.6%,72.6%,29.1%,68%,51.2%,23.5%,87.4%,19.2%,25.9%,45.8%,61.1%,34.3%,16.1%,30.8%,70.6%,44.2%
C=C1C(=O)O[C@H]2[C@H]1CC/C(COC(=O)NCc1ccc(Cn3c(=O)sn(-c4ccc(I)cc4)c3=O)cc1)=C\CC[C@@]1(C)O[C@@H]21,63%,7.56% (active),82.1%,96.5%,58.9%,100%,67.5%,23.7%,85.7%,106%,45.2%,74.5%,80.9%,3.86% (active),38.6%,28.3%,105%,98.4%
Fc1cccc(-c2nc(-c3c[nH]c4ncccc34)cs2)c1,84.3% [100 µM],68.4% [100 µM],45.3% [100 µM],74.9% [100 µM],9.43% [100 µM] (active),55.9% [100 µM],81.5% [100 µM],36.1% [100 µM],46.5% [100 µM],48.1% [100 µM],40.5% [100 µM],65.6% [100 µM],50.4% [100 µM],56% [100 µM],44.6% [100 µM],33.8% [100 µM],89% [100 µM],56.6% [100 µM]
Clc1ccc(-c2nc(C(Cl)Cl)nc3cc(-c4ccccc4)nn23)cc1,10.4%,38.5%,29.8%,17%,-7.63% (active),18.6%,54.8%,-10.2% (active),-4.46% (active),19.7%,55.3%,89%,37.9%,-5.43% (active),24.8%,23.1%,-53.7% (active),3.35% (active)
COc1ccc(/C=C(\C(=O)NCc2cccnc2)S(=O)(=O)c2ccccc2)cc1OC,17.4%,18%,28.3%,45%,42.1%,81.1%,19.7%,19.7%,59.3%,83%,12.1%,35.5%,-8.51% (active),11.9%,12.9%,15%,96.6%,52.8%
COc1cc(-c2ccc(-c3ccc(C(=N)N)cc3)s2)cc(OC)c1OC,5.38% (active),-22.6% (active),70.7%,83%,54%,77.9%,62.6%,46%,34.7%,95.4%,55.2%,86.3%,40.4%,20.9%,13.6%,15%,-19.6% (active),23.4%
O=C1CCC(C(=O)N/N=C/c2cc(F)ccc2F)N1 (centres undefined),109%,103%,101%,106%,97.6%,108%,102%,102%,99.1%,106%,97.2%,103%,100%,106%,93.4%,103%,107%,104%
COC1C(O)CC(OC2CC(OC3CC(O[C@@H]4C(=O)c5c(cc6cc(OC7CC(OC8CC(O)C(O)C(C)O8)C(O)C(C)O7)c(C)c(O)c6c5O)CC4[C@H](OC)C(=O)O)OC(C)C3O)OC(C)C2O)OC1C (some centres undefined),18%,19%,15.6%,29.3%,44.8%,35.1%,23.7%,18%,23.5%,63%,25.5%,21.4%,28.8%,32%,10.1%,15.4%,38.6%,22.9%
Cc1nc2sc(C(=O)Nc3ccccn3)c(N)c2cc1C(C)O (centres undefined),15.2%,94.5%,92.5%,77.9%,81%,65.2%,70.4%,76.5%,74.7%,74.2%,73.1%,85.1%,-31.6% (active),48.8%,29.6%,48.1%,74.8%,37.5%
CCOC(=O)c1cnn(CC(C)O)c1NC(=O)NCc1ccccc1C(F)(F)F (centres undefined),82.3%,116%,97.6%,102%,98.6%,101%,95.5%,108%,110%,100%,105%,91.4%,104%,105%,95.5%,84.8%,93.8%,99.4%
COCCOC(C)C(/C=N/NC(N)=S)=N/NC(N)=S (centres undefined),53.2%,36.2%,57.1%,97.7%,9.81% (active),93.3%,21.2%,13.9%,83.3%,52.7%,28.7%,90.1%,87.4%,61.7%,19.2%,6.21% (active),94.2%,92.2%
O=C1Nc2ccccc2/C1=N/N1C(=O)CN(CCCl)C1=O,104%,101%,100%,103%,118%,96.9%,97.1%,113%,95.9%,102%,102%,111%,98.9%,95.1%,93.8%,98.6%,104%,113%
Cc1nc([P+](c2ccccc2)(c2ccccc2)c2ccccc2)c(N2CCCCC2)o1,20.3%,-13.5% (active),20.3%,54.1%,19.8%,20.6%,32.8%,19.5%,27.9%,107%,-0.433% (active),20%,21.3%,37%,10.9%,10.9%,31.6%,10.1%
O=C1/C(=C/c2ccc(Cl)cc2)CN(C(=O)C(Cl)Cl)C/C1=C\c1ccc(Cl)cc1,-8.06% (active),-28.6% (active),-3.39% (active),-61.8% (active),1.03% (active),-7.85% (active),-76.3% (active),-97.9% (active),-8.2% (active),-2.96% (active),-58.3% (active),-82.6% (active),-95.3% (active),-78.9% (active),-70.8% (active),-86.6% (active),-91.8% (active),-81.9% (active)
COC(=O)c1sccc1-c1cc(O)c(C(=O)Nc2ccccc2)s1,92.8%,93.4%,101%,117%,89.7%,78.3%,95%,96.2%,103%,93.2%,67.5%,116%,102%,109%,82%,94.6%,109%,87%
Ic1ccc(Nc2nc3nonc3nc2Nc2ccc(I)cc2)cc1,-12.6% (active),-36.6% (active),6.55% (active),34%,19.3%,-19.9% (active),28.5%,9.01% (active),19.2%,3.09% (active),-9.49% (active),-21.7% (active),6.04% (active),13.8%,3.42% (active),0.308% (active),8.32% (active),7.87% (active)
CNC(=O)c1cc(Oc2ccc3c(c2)sc2nc(-c4ccc(NC(=O)[C@@H](NC(=O)OC)C(C)C)cc4)cn23)ccn1,66.1%,30.3%,34.9%,117%,66.4%,98%,82.2%,63.3%,81.6%,65.1%,8.68% (active),14.2%,38.5%,84.3%,51.6%,55%,93.4%,32.8%

Structure (SMILES),growth [1],growth [2],growth [3],growth [4],growth [5],growth [6],growth [7],growth [8],growth [9],growth [10],growth [11],growth [12],growth [13],growth [14],growth [15],growth [16],growth [17],growth [18]
N#Cc1c(-c2cccc(Cl)c2)cc(-c2cccnc2)[nH]c1=O,21.9%,88.8%,98.1%,98.4%,102%,90.7%,72.4%,47.2%,62.7%,80.3%,87.3%,72.5%,2.97% (active),71.1%,48.2%,72.4%,98.6%,65.6%
Cn1cc(-c2nc3c(F)cc4[nH]ncc4c3c3c2CCCC3)c(C(F)(F)F)n1,-30.9% (active),-5.82% (active),39.4%,65%,73.8%,14.1%,24%,55.2%,18%,60.2%,39.9%,4.21% (active),14%,18.6%,24.6%,15.1%,65.3%,24.2%
C[C@H](c1nc2ccc(C#N)cc2[nH]1)[C@H]1CC[C@H]2[C@@H]3CCC4=CC(=O)CC[C@]4(C)[C@H]3CC[C@]12C,34.6%,20.3%,79.6%,85.3%,46%,80%,66.9%,72.1%,63.4%,67.5%,29.4%,58.9%,84.2%,89.1%,59.5%,49.7%,67.4%,68.9%
CCN(CCNc1ccc(C)c2sc3cc(Cl)ccc3c(=O)c12)CC(C)(C)O,49.6%,49.4%,85.5%,70.2%,72.8%,45.1%,50.7%,91.7%,79.3%,74.6%,69.5%,84.9%,35.2%,82.2%,58.5%,50.6%,39.6%,40.5%
CN(C)CCn1c(=O)c2ccccc2n2nc3ccccc3c12,46.8%,101%,79.2%,105%,83.9%,94.5%,74.9%,99.2%,97.8%,76.7%,99.8%,103%,100%,64.2%,72.6%,71.1%,99.8%,95%
O=c1cc(-c2ccccc2)nc(SCc2nc3cc(Cl)c(Cl)cc3[nH]2)[nH]1,6.56% (active),114%,104%,95.2%,101%,92.4%,101%,106%,105%,97%,79%,108%,105%,104%,92.5%,97.3%,102%,96%
C1CCC(N2CN3c4nonc4N4CN(C5CCCCC5)CN5c6nonc6N(C2)C3C45)CC1 (centres undefined),83.8%,81.3%,95.5%,102%,88.9%,109%,104%,101%,86.6%,93.3%,95.3%,99.8%,100%,92.8%,89.1%,101%,98.4%,98.8%
CCOc1ccc(NC(=O)Nc2ccc(OCC)cc2)cc1,99.4%,109%,103%,111%,112%,103%,110%,105%,101%,106%,95.7%,113%,109%,116%,94.5%,106%,103%,102%
N=C(N)c1ccc(-c2ccc(-c3ccccc3)o2)o1,-15% (active),9.58% (active),34.4%,72.8%,63.1%,45.9%,45.3%,17%,45.6%,36.3%,32.8%,64.6%,-32.9% (active),1.14% (active),20.6%,19.4%,46.9%,16.6%
O=[N+]([O-])c1ccccc1Nc1ccc2ccccc2c1,88.1%,82.7%,88.6%,113%,88%,84.7%,87%,96.3%,72.5%,105%,91.1%,84.8%,99%,83.8%,74.9%,82.9%,105%,99.4%
C[C@@H]1CN(c2cnc(C(=O)Nc3cc(F)cc4cccnc34)cn2)C[C@H](C)N1,28.6%,26%,61.1%,83.9%,12.7%,86.2%,78.9%,39.5%,76.8%,66%,30%,102%,97%,46.2%,9.07% (active),13.1%,91.7%,83.4%
COc1cc(C[C@H]2COc3cc(O)cc(O)c3C2=O)ccc1O,19%,18.2%,28.1%,101%,63.1%,29.2%,41.3%,14.1%,13.7%,20.9%,31.3%,27.8%,-22.5% (active),23.1%,22.6%,12.6%,88.2%,24.7%
COC12C=C/C(=C(/C(=O)OCc3cncnc3)C(=O)CCCCCCCCC3(OC)C=C/C(=C(/C(=O)OCc4cncnc4)C(=O)CCCCCCCC1)O3)O2,-36% (active),-20.1% (active),9.06% (active),-25.6% (active),-4.86% (active),36.9%,-59.5% (active),-57.8% (active),26.5%,8.14% (active),10.2%,-10.2% (active),-49.8% (active),4.94% (active),3.84% (active),-63.8% (active),-77.5% (active),-89.2% (active)
CN(C)c1ccc(/C=C2\C=C(c3nc4ccccc4s3)OC2=O)cc1,96.7%,72%,100%,96.9%,81.7%,86.8%,89.7%,102%,92.2%,98.8%,78%,110%,100%,94.7%,70.8%,100%,97.8%,93.7%
O=C1C=C(SCCO)C(=O)c2ccccc21,-16.1% (active),12.9%,28.9%,87.7%,39.1%,105%,68.6%,-3.21% (active),2.8% (active),4.12% (active),-1.68% (active),-26.5% (active),-88.3% (active),-52.6% (active),-55.1% (active),-48.5% (active),78.3%,83.4%
COCCn1cc(-c2nc(-c3cc4cccnc4n3C)cs2)c2ccccc21,10.1%,55.7%,39%,49%,25.1%,58.7%,43.7%,31.5%,61.5%,13.3%,-36.7% (active),24.9%,6.84% (active),28.9%,6.6% (active),23.5%,57.8%,4.96% (active)
